Entries with a potency or affinity are not part of this list. Unmarked numbers belong to inactive results. Activity calls are given as the source filed them.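 Rule for the calls: active = fitted EC50 under 30 µM, or percent of control over 300% when no usable fit; inactive = the rest.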
Biological target: Estrogen receptor (Homo sapiens) (UniProt P03372)
Assay: ERα coactivator recruitment enhancers – biochemical, TR-FRET, ERα LBD, dose response (AID 737)
Conditions: TR-FRET ER-alpha LBD / SRC-Cy5 coactivator recruitment; at 12.5 µM; hits give high values

Estrogen receptor (Homo sapiens), sequence (P03372 whole entry, looked up, the tested form may be a part): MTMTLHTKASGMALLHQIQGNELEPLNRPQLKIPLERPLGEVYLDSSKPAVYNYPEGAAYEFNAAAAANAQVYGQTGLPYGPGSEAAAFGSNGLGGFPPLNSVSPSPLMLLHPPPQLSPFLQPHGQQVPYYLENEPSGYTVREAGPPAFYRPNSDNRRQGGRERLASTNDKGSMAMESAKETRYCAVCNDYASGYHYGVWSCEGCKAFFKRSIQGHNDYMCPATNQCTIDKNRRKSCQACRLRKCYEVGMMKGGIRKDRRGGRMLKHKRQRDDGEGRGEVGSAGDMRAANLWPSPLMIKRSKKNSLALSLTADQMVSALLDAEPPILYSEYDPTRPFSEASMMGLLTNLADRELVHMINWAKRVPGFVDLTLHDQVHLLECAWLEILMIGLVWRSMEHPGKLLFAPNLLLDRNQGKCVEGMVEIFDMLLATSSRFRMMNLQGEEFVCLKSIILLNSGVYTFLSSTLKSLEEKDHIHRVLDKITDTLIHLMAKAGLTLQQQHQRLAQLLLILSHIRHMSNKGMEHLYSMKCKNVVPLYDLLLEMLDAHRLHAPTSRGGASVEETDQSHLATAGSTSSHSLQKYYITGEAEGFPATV

Structure (SMILES) | percent of control
CCOC(=O)Cn1c(-c2nonc2NC(=O)c2ccccc2F)nc2ccccc21 | 218%
Cc1ccc(C)n1-c1cccc(C(=O)O)c1 | 26.6%
Cc1ccc(NC(=O)CSc2nnc(Cn3c(=O)sc4ccccc43)n2C)cc1Cl | 165%
CCOC(=O)N1c2ccccc2C=CC1OCC (stereo not drawn) | 152%
COc1ccc(-c2c(C#N)c(C)nc3c2C(=O)c2ccccc2-3)cc1 | 239%
CCOC(=O)c1sc(NC(=O)c2ccc3ncsc3c2)nc1C | 349% (active)
O=C(c1cc2ccccc2oc1=O)N(Cc1ccco1)Cc1cccs1 | 110%
O=C(COC(=O)C(O)c1ccccc1)c1ccc2c(c1)OCCO2 (stereo not drawn) | 108%
CCOC(=O)c1c(NC(=O)CSc2nnc(-c3ccccc3)o2)sc(C(C)=O)c1C | 305% (active)
O=C(Cc1ccc(Cl)cc1)Nc1ccc2oc(-c3ccncc3)nc2c1 | 207%
O=C(Nc1ccc(-c2noc(-c3cccs3)n2)cc1)c1cccnc1 | 208%
COc1ccc(OC)c(C(=O)CSc2nnc(-c3ccc(OC)c(OC)c3)o2)c1 | 662% (active)
Cc1ccc(S(=O)(=O)c2nc(S(C)(=O)=O)sc2NCC2CCCO2)cc1 (stereo not drawn) | 136%

Source: PubChem BioAssay AID737 (Emory University Molecular Libraries Screening Center, 2007)
